Source: PubChem BioAssay (NCATS)
Records with an inconclusive call do not appear. The source made the active and inactive calls. The call rests on the fitted dose curve; in most records, active means well fitted curve in the direction sought with a large enough effect; inconclusive means small, poorly fitted or top-dose-only effect, or another doubt; inactive means no such curve, though single readings can be large; an effect the other way counts as inactive or inconclusive.

Assays:
[1] = BET inhibitor-based combinations targeting novel dependencies in MECOM-rearranged (r) AML: SET-2 cell line (AID 2202231); conditions: SET-2 AML cells viability, CellTiter-Glo luminescence, 48 h; viability: hits give low values, concentration not given here; further: nearly all actives have a fitted effect of over 35% in size;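 on viability: plate controls were DMSO treated cells for no effect and wells without cells for full effect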
Outline: (§1)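 500 cells/well; 11-pt dose curve; 48 h, standard incubator; CellTiter-Glo luminescence after 15 min RT; DMSO/empty-well normalization; AUC plus Z-AUC (mean-centered within each line).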

[2] = BET inhibitor-based combinations targeting novel dependencies in MECOM-rearranged (r) AML: OCI-AML3 cell line (AID 2202232); conditions: Potency: OCI-AML3 viability; further: nearly all actives have a fitted effect of over 35% in size
Outline: as §1

[3] = BET inhibitor-based combinations targeting novel dependencies in MECOM-rearranged (r) AML: HNT-34 cell line (AID 2202234); further: nearly all actives have a fitted effect of over 35% in size
Outline: (§2)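 Cells were plated at 500 per well and exposed to each drug across an 11-point dose range for 48 hr at standard incubator conditions. Viability was read by CellTiter-Glo luminescence, and activity was expressed as AUC and per-cell-line Z-transformed AUC.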

[4] = BET inhibitor-based combinations targeting novel dependencies in MECOM-rearranged (r) AML: AML-191 cell line (AID 2202236; further: nearly all actives have a fitted effect of over 35% in size)
Outline: as §1

[5] = BET inhibitor-based combinations targeting novel dependencies in MECOM-rearranged (r) AML: MV-4-11 cell line (AID 2202233); further: nearly all actives have a fitted effect of over 45% in size
Outline: as §2

[6] = BET inhibitor-based combinations targeting novel dependencies in MECOM-rearranged (r) AML: AML-194 cell line (AID 2202237; further: nearly all actives have a fitted effect of over 40% in size)
Outline: as §1

[7] = BET inhibitor-based combinations targeting novel dependencies in MECOM-rearranged (r) AML: UCSD-AML1 cell line (AID 2202235); further: nearly all actives have a fitted effect of over 40% in size
Outline: as §2
Potency means the concentration at half of the fitted maximal effect.

CNC(=O)CCc1cc(-c2ccc(-c3ccc(C(F)(F)F)cc3)cc2)n(-c2ccc(N3CCNCC3)cc2)n1
active: Potency [1] 7.42 µM | Potency [2] 5.9 µM | Potency [3] 8.33 µM | Potency [4] 5.9 µM

C[C@@H]1CC(=O)Nc2cccc(-c3ccc4c(c3)c(-c3cnn(C)c3)nn4C)c2N1
active: Potency [1] 6.61 µM | Potency [2] 6.61 µM | Potency [5] 5.25 µM | Potency [6] 6.61 µM

CN[C@@H]1[C@@H](O)[C@@H](O[C@@H]2[C@@H](O)[C@H](O[C@H]3O[C@H](CN)[C@@H](O)[C@H](O)[C@H]3O)[C@@H](N)C[C@H]2NC(=O)C(O)CN)OC[C@]1(C)O (some centres not stated)
inactive: viability [1] 116% | Potency [2] | Potency [3] | Potency [4]

COC1CC(C(=O)c2ccc3c(N)ncc(-c4ccc(-c5cnn(C)c5)cc4)c3n2)C1 (configuration not stated)
inactive: viability [1] 92.9%
active: Potency [2] 8.33 µM | Potency [5] 2.95 µM | Potency [6] 11.8 µM

COc1cc(NS(C)(=O)=O)ccc1Nc1c2ccccc2nc2ccccc12
active: Potency [1] 2.09 µM | Potency [2] 0.372 µM | Potency [3] 0.372 µM | Potency [7] 0.417 µM | Potency [4] 0.742 µM | Potency [6] 0.742 µM

CC(C)n1ncnc1-c1cn2c(n1)-c1ccc(O[C@@H](C)C(N)=O)cc1OCC2
inactive: viability [1] 99%
active: Potency [2] 2.35 µM | Potency [3] 18.6 µM | Potency [7] 5.25 µM

CN1C(C(=O)Nc2ccccn2)=C(O)c2sccc2S1(=O)=O
inactive: viability [1] 113% | Potency [2] | Potency [3] | Potency [7] | Potency [4] | Potency [6]

COc1ccc(CNC(=O)c2cc(-c3cncc(Cl)c3)cnc2-c2ccccn2)nc1OC
inactive: viability [1] 109% | Potency [2] | Potency [3] | Potency [7] | Potency [4] | Potency [6]

O=C1CC(c2c[nH]c3ccc(F)cc23)C(=O)N1 (configuration not stated)
inactive: viability [1] 111% | Potency [2] | Potency [3] | Potency [7] | Potency [4] | Potency [6]

CCS(=O)(=O)N1CCC(C(C)n2c(C)c(C(=O)NCc3c(OC)cc(C)[nH]c3=O)c3ccccc32)CC1 (configuration not stated)
inactive: viability [1] 108% | Potency [2] | Potency [3] | Potency [7] | Potency [6]

C=CC[N+]1([C@H]2C[C@H]3[C@@H]4CC[C@H]5C[C@H](O)[C@@H](N6CCOCC6)C[C@]5(C)[C@H]4CC[C@]3(C)[C@H]2OC(C)=O)CCCC1
inactive: viability [1] 115% | Potency [2] | Potency [3] | Potency [7] | Potency [4] | Potency [6]

N#Cc1cc2cc(CN3CCC(Nc4ncnc5sc(CC(F)(F)F)cc45)CC3)c(O)cc2n1Cc1cn[nH]c1
active: Potency [1] 23.5 µM | Potency [2] 18.6 µM | Potency [5] 5.9 µM | Potency [6] 26.3 µM

COc1cc2c3c(n(CCCn4ccnc4)c(=O)c2cc1OC)-c1cc2c(cc1C3=O)OCO2
active: Potency [1] 0.0372 µM | Potency [2] 0.0372 µM | Potency [3] 0.0263 µM | Potency [7] 0.0209 µM | Potency [4] 0.0332 µM

CC(C)(O)c1coc(S(=O)(=O)NC(=O)Nc2c3c(cc4c2CCC4)CCC3)c1
inactive: viability [1] 126% | Potency [2] | Potency [3] | Potency [7] | Potency [4] | Potency [6]

NC(CO)(CO)CCc1ccc(Sc2cccc(OCc3ccccc3)c2)cc1Cl
active: Potency [1] 18.6 µM | Potency [2] 9.34 µM | Potency [3] 18.6 µM | Potency [4] 10.5 µM | Potency [6] 9.34 µM

CNC(=O)c1c(C)oc2cc(Oc3ncnc4cc(OC)c(OC)cc34)ccc12
inactive: viability [1] 116% | Potency [2] | Potency [3] | Potency [7] | Potency [4] | Potency [6]

C#CCN(C)CC1=Cc2ccccc2Oc2ccccc21
inactive: viability [1] 106% | Potency [2] | Potency [3] | Potency [7] | Potency [4] | Potency [6]

Cc1nc2cccc(N)c2c(=O)n1C1CCC(=O)NC1=O (configuration not stated)
inactive: viability [1] 109% | Potency [2] | Potency [3] | Potency [7] | Potency [4] | Potency [6]

CO[C@@]12[C@H](COC(N)=O)C3=C(C(=O)C(C)=C(N)C3=O)N1C[C@@H]1N[C@@H]12
inactive: viability [1] 95% | Potency [2] | Potency [3] | Potency [7] | Potency [4] | Potency [6]

C[N+](C)(C)CC(=O)O
inactive: viability [1] 112% | Potency [2] | Potency [3] | Potency [7] | Potency [6]

C[C@@H](O[C@H]1OCCN(Cc2n[nH]c(=O)[nH]2)[C@@H]1c1ccc(F)cc1)c1cc(C(F)(F)F)cc(C(F)(F)F)c1
active: Potency [1] 20.9 µM | Potency [2] 18.6 µM | Potency [3] 18.6 µM | Potency [4] 16.6 µM

CC[C@H](CC[C@@H](C)[C@H]1CC[C@H]2[C@@H]3CC=C4C[C@@H](O)CC[C@]4(C)[C@H]3CC[C@]12C)C(C)C
inactive: viability [1] 104% | Potency [2] | Potency [3] | Potency [7] | Potency [4] | Potency [6]

CC(=O)CC(c1ccccc1)c1c(O)c2ccccc2oc1=O (configuration not stated)
inactive: viability [1] 107% | Potency [2] | Potency [3] | Potency [7] | Potency [4] | Potency [6]

CCCCc1ccc2nc(NC(=O)OC)[nH]c2c1
active: Potency [1] 0.263 µM | Potency [2] 0.148 µM | Potency [5] 0.186 µM | Potency [6] 0.105 µM

CCOC(=O)C1=C(C)NC(=S)NC1c1cccc(O)c1 (configuration not stated)
active: Potency [2] 20.9 µM | Potency [3] 18.6 µM
inactive: viability [1] 98.4%

Nc1ccc(F)cc1NC(=O)c1ccc(CNC(=O)/C=C/c2cccnc2)cc1
active: Potency [1] 13.2 µM | Potency [2] 4.17 µM | Potency [3] 4.17 µM | Potency [7] 5.25 µM | Potency [4] 16.6 µM | Potency [6] 14.8 µM

COc1cc(-c2cn(C)c(=O)c3cnccc23)cc(OC)c1CN(C)C
active: Potency [2] 4.68 µM
inactive: viability [1] 106% | Potency [3] | Potency [7] | Potency [4] | Potency [6]

CCCCC[C@H](O)/C=C/[C@H]1[C@H](O)CC(=O)[C@@H]1CCCCCCC(=O)O
inactive: viability [1] 103% | Potency [4] | Potency [6]
active: Potency [2] 9.34 µM | Potency [3] 16.6 µM | Potency [7] 11.8 µM

CC(C)(C)C(=O)OCOP(=O)(COCCn1cnc2c(N)ncnc21)OCOC(=O)C(C)(C)C
active: Potency [1] 4.68 µM | Potency [2] 0.525 µM | Potency [3] 2.63 µM | Potency [7] 1.86 µM | Potency [4] 1.66 µM | Potency [6] 2.95 µM

O=C(O)CC(C(=O)O)n1c(O)c(C2=c3cc(Br)ccc3=NC2=O)sc1=S (configuration not stated)
inactive: viability [1] 100% | Potency [2] | Potency [3] | Potency [7] | Potency [4] | Potency [6]

O=C1Cc2cc(C(=O)NC3C[C@H]4CC[C@@H](C3)N4S(=O)(=O)CC3CCN(CCCC(F)(F)F)CC3)c(Cl)cc2N1 (some centres not stated)
inactive: viability [1] 107% | Potency [2] | Potency [3] | Potency [7] | Potency [4]

C=CCN1C[C@H](C(=O)N(CCCN(C)C)C(=O)NCC)CC2c3cccc4[nH]cc(c34)C[C@H]21 (some centres not stated)
active: Potency [2] 10.5 µM
inactive: viability [1] 115% | Potency [3] | Potency [7] | Potency [4] | Potency [6]

CN(CCO)C1CCN(c2ccc(Nc3ncc4c5ccnc(F)c5n(C5CCCC5)c4n3)nc2)CC1
active: Potency [1] 2.04 µM | Potency [2] 0.182 µM | Potency [3] 1.82 µM

Cc1[nH]nc2ncc(C(=O)N3CCC[C@H]3c3ccc(Cl)cc3)cc12
inactive: viability [1] 105% | Potency [2] | Potency [3] | Potency [7] | Potency [4] | Potency [6]

COc1cc([C@@H](CC(=O)O)c2ccc(C)c(CN3C[C@@H](C)Oc4ccccc4S3(=O)=O)c2)cc2nnn(C)c12
inactive: viability [1] 67.3% | Potency [2] | Potency [3] | Potency [7] | Potency [4] | Potency [6]

CC(=O)Nc1cc(Oc2ccc3c(nc(Nc4ccc(F)cc4F)n3C)c2C)ccn1
active: Potency [1] 0.209 µM | Potency [2] 0.934 µM | Potency [3] 0.118 µM | Potency [7] 0.235 µM

NC(=S)N/N=C/c1ncccc1N
active: Potency [1] 16.6 µM | Potency [2] 5.25 µM | Potency [3] 16.6 µM | Potency [7] 5.9 µM | Potency [4] 23.5 µM | Potency [6] 20.9 µM

CS[C@H]1SC[C@@H]2C(=O)N(C)[C@H](C(C)C)C(=O)OC[C@H](NC(=O)c3cnc4ccccc4n3)C(=O)N[C@H](C)C(=O)N(C)[C@H]1C(=O)N(C)[C@H](C(C)C)C(=O)OC[C@H](NC(=O)c1cnc3ccccc3n1)C(=O)N[C@H](C)C(=O)N2C
active: Potency [1] 0.0148 µM | Potency [2] 0.0047 µM | Potency [3] 0.0066 µM | Potency [7] 0.0053 µM | Potency [4] 0.0132 µM | Potency [6] 0.0132 µM

O=C(Nc1cnn2ccc(N3CCC[C@@H]3c3cc(F)ccc3F)nc12)N1CC[C@H](O)C1
inactive: viability [1] 98.9% | Potency [2] | Potency [3] | Potency [7]

Nc1ncnc2nc(-c3ccc(N4CCOCC4)nc3)cc(-c3cccc(Br)c3)c12
active: Potency [5] 8.33 µM
inactive: viability [1] 91.6%

CN1CCN(CCCNc2ncc(Cl)c(-c3cc4c(C(=O)NC5CC5)cccc4s3)n2)CC1
inactive: viability [1] 80.2% | Potency [2] | Potency [7]

c1ccc2c(Cc3c[nH]c4ccccc34)c[nH]c2c1
inactive: viability [1] 103% | Potency [2] | Potency [7] | Potency [4] | Potency [6]

CONC(=O)c1ccccc1Nc1cc(Nc2cc(C)nn2C(C)C)ncc1Cl
inactive: viability [1] 86.2%
active: Potency [5] 14.8 µM

c1ccc(-c2nn3c(c2-c2ccnc4cc(OCCN5CCOCC5)ccc24)CCC3)nc1
inactive: viability [1] 81.4% | Potency [2]
active: Potency [7] 20.9 µM | Potency [4] 18.6 µM

CC1(C)O[C@@H]2C[C@H]3[C@@H]4C[C@H](F)C5=CC(=O)C=C[C@]5(C)[C@H]4[C@@H](O)C[C@]3(C)[C@]2(C(=O)CO)O1
inactive: viability [1] 108% | Potency [2] | Potency [3] | Potency [6]

Cc1cc(C)c(S(=O)(=O)N(CCc2cccc(Br)c2)Cc2ccc(-c3cccc(S(C)(=O)=O)c3)cc2)c(C)c1
inactive: viability [1] 117% | Potency [2] | Potency [7] | Potency [4] | Potency [6]

CC(C)(c1ccc(OCC(O)CO)cc1)c1ccc(OCC(O)CCl)cc1 (configuration not stated)
inactive: viability [1] 60% | Potency [2] | Potency [7] | Potency [4]
